Laboratory results from PubChem BioAssay AID1159580 (chemical genetic matrix, 2015).
Where “and” joins values, the source holds several entries; their conditions need not be identical. Equal entries are not always repeated. Hit rate of the full screen: of about 5,500 compounds, about 2,000 (36%) were called active. Roughly 18% stayed inconclusive and do not appear here. Cut-off read from the data, not from the text of the source: active = normalized growth mostly below about 0.91 (no sharp cut-off); inconclusive = no clear call, values can overlap the other calls; inactive = mostly above about 0.92. Some of the results follow.

Assay: chemical genetic growth profiling, strain panel (AID 1159580);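 note: tested at 20 µM; growth read once vehicle control cultures reached saturation at 30 °C; 1 = growth at the plate median or of vehicle wells; lower values mean less growth of the strain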
Conditions: S. cerevisiae deletion strains, growth OD

Measured: normalized growth

O=C(O)C1=C[C@@H](O)[C@@H](O)[C@H](O)C1
inactive: locus YAL013W, strain DEP1, active compounds read low 1.02 | locus YAL021C, strain ccr4, active compounds read low 1 | locus YAL026C, strain drs2, active compounds read low 0.978 | locus YAL030W, strain snc1, active compounds read low 0.969 | locus YBL061C, strain skt5, active compounds read low 0.974 | locus YBR009C, strain hhf1, active compounds read low 0.988 | locus YBR021W, strain FUR4, active compounds read low 1.02 | locus YBR023C, strain chs3, active compounds read low 0.988 | locus YBR171W, strain sec66, active compounds read low 0.985 | locus YBR229C, strain ROT2, active compounds read low 1.01 | locus YBR231C, strain swc5, active compounds read low 0.98 | locus YBR279W, strain paf1, active compounds read low 0.977 | locus YCL011C, strain gbp2, active compounds read low 0.99 | locus YCL016C, strain dcc1, active compounds read low 0.987 | locus YCL029C, strain bik1, active compounds read low 1.01 | locus YCL061C, strain MRC1, active compounds read low 0.989 | locus YCL069W, strain vba3, active compounds read low 0.977 | locus YCR088W, strain abp1, active compounds read low 0.974 | locus YDL005C, strain med2, active compounds read low 0.976 | locus YDL035C, strain GPR1, active compounds read low 1.04 | locus YDL040C, strain nat1, active compounds read low 0.987 | locus YDL074C, strain BRE1, active compounds read low 1.07 | locus YDL101C, strain DUN1, active compounds read low 1.03 | locus YDL134C, strain PPH21, active compounds read low 0.999 | locus YDL185W, strain tfp1, active compounds read low 1.01 | locus YDL192W, strain arf1, active compounds read low 1.02 | locus YDR001C, strain nth1, active compounds read low 0.975 | locus YDR069C, strain doa4, active compounds read low 0.97 | locus YDR101C, strain arx1, active compounds read low 1.04 | locus YDR137W, strain rgp1, active compounds read low 0.977 | locus YDR150W, strain NUM1, active compounds read low 1.02 | locus YDR159W, strain sac3, active compounds read low 0.979 | locus YDR162C, strain NBP2, active compounds read low 1.01 | locus YDR195W, strain ref2 0.946 | locus YDR297W, strain sur2, active compounds read low 0.963 | locus YDR318W, strain mcm21, active compounds read low 0.999 | locus YDR334W, strain swr1, active compounds read low 0.966 | locus YDR335W, strain msn5, active compounds read low 0.976 | locus YDR388W, active compounds read low 1.01 | locus YDR392W, strain spt3, active compounds read low 1.04 | locus YDR502C, strain sam2, active compounds read low 1.01 | locus YEL003W, strain gim4, active compounds read low 0.979 | locus YEL037C, strain rad23, active compounds read low 0.971 | locus YEL061C, strain CIN8 (second series), active compounds read low 0.973 | locus YEL061C, strain CIN8, active compounds read low 1.01 | locus YER015W, strain faa2, active compounds read low 0.988 | locus YER016W, strain bim1, active compounds read low 0.977 | locus YER110C, active compounds read low 1.01 | locus YER111C, strain swi4, active compounds read low 0.967 | locus YER155C, strain BEM2 (second series), active compounds read low 0.958 | locus YER155C, strain BEM2, active compounds read low 1.01 | locus YER167W, strain BCK2, active compounds read low 1.01 | locus YFR010W, strain ubp6, active compounds read low 0.964 | locus YGL078C, strain dbp3, active compounds read low 1.01 | locus YGL086W, strain mad1, active compounds read low 1.07 | locus YGL167C, strain pmr1, active compounds read low 0.977 | locus YGL173C, strain kem1, active compounds read low 0.974 | locus YGL227W, strain vid30, active compounds read low 0.986 | locus YGL240W, strain doc1, active compounds read low 0.988 | locus YGL248W, strain PDE1, active compounds read low 1.03 | locus YGL253W, strain hxk2, active compounds read low 0.984 | locus YGR135W, strain pre9, active compounds read low 1.02 | locus YGR252W, strain gcn5, active compounds read low 0.931 | locus YHR013C, strain ard1, active compounds read low 0.949 | locus YHR027C, strain rpn1, active compounds read low 0.968 | locus YHR030C, strain SLT2, active compounds read low 1.01 and 0.984 | locus YHR079C, strain IRE1 (second series), active compounds read low 1.01 | locus YHR079C, strain IRE1, active compounds read low 0.972 | locus YHR094C, strain hxt1, active compounds read low 0.993 | locus YHR129C, strain ARP1, active compounds read low 1.02 | locus YHR142W, strain chs7, active compounds read low 0.995 | locus YHR200W, strain rpn10, active compounds read low 0.996 | locus YIL066C, strain RNR3, active compounds read low 1.02 | locus YIL073C, strain SPO22, active compounds read low 1.08 | locus YIL125W, strain kgd1, active compounds read low 1.03 | locus YIR030C, strain dcg1, active compounds read low 0.999 | locus YJL092W, strain hpr5, active compounds read low 0.976 | locus YJL095W, strain BCK1 (second series), active compounds read low 0.978 | locus YJL095W, strain BCK1, active compounds read low 1.04 and 0.998 | locus YJL115W, strain asf1, active compounds read low 0.952 | locus YJL129C, strain trk1, active compounds read low 0.981 | locus YJL134W, strain LCB3, active compounds read low 1.01 | locus YJL154C, strain vps35, active compounds read low 0.983 | locus YJL164C, strain tpk1, active compounds read low 0.981 | locus YJL166W, strain qcr8, active compounds read low 0.974 | locus YJL168C, strain set2, active compounds read low 1.01 | locus YJL187C, strain SWE1 (second series), active compounds read low 1.04 | locus YJL187C, strain SWE1, active compounds read low 0.976
